# Measurements taken from ChEMBL document CHEMBL3988442, “University of Dundee, Small-Polar-MMV Screening Library” (2021).
# “And” between values parts separate entries of the source, which are not always exact repeats. Identical values can stand only once. About 290 (0.85%) of roughly 34,000 compounds showed an effect of 50% or more. Many of the other results were omitted from the sample, so strong results are more common in it than they were.
# System: Plasmodium falciparum
# Assay: Plasmodium falciparum sporozoite viability assay
# Type: functional, organism-based
# Parameters: scale not given: in the data most compounds retested in dose-response had high values
Structure (SMILES),Percent Effect,Percent Effect (10 mM as filed; unlikely as a test dose)
Cc1cccc(-c2noc(CN3CCc4c(ncn4C4CC4)C3)n2)c1,,39.81% and 43.38%
O=C(N[C@@H]1CN(Cc2ccc3cc[nH]c3c2)C[C@H]1O)c1cnccn1,-1.172%,
CCC(CC)c1nnc(NC(=O)N2CCCC(NC(C)=O)C2)s1 (stereo unspecified),,78.77% and 70.93%
O=C1NCC2=C1C(c1ccc(O)cc1)Nc1ccccc1N2 (stereo unspecified),-23.23%,
Cn1ncc(NCc2cccc(F)c2)c(Cl)c1=O,2.958%,
c1cc(CN2CCCC(c3nnc(-c4cnccn4)o3)C2)ccn1 (stereo unspecified),8.33%,
Cn1cnc2c1CCN(Cc1csc(-c3ccc(F)cc3)n1)C2,,-9.047% and 9.476% and -2.391%
Cc1ccnn1-c1ccc(C(=O)N2CCCC(n3ccnc3)C2)cc1 (stereo unspecified),2.837%,
Cc1cc(C)nc(Nc2nccnc2C2CCCN(CCO)C2)n1 (stereo unspecified),-0.8244%,
O=C(O)C(F)(F)F.O=C(O)C(F)(F)F.c1ccc(CN2CCC3(CC2)CCN(c2ccccn2)C3)nc1,11.38%,
COCCNC(=O)Cn1ccc2cccc(OC)c21,,24.03% and 24.86%
COc1ncnc(N(C)C)c1NC(=O)c1cscc1C,-11.09%,
Cc1cnn(CC2CCCCN2Cc2nc(C)c3ccccc3n2)c1 (stereo unspecified),,35.56% and 21.88% and 27.76%
COC(=O)c1cccn1C1CCN(Cc2nc3ccccc3o2)CC1,-2.498%,
Cc1nc(C(=O)NCc2ccccn2)cc(C2CCCN2)n1 (stereo unspecified),15.86%,
Cc1nc(CC(=O)N2CCC(c3nn(C)c4ncccc34)CC2)cs1.Cl,3.729%,
CC1COCCN1C(=O)COc1cccc(Oc2ccccn2)c1 (stereo unspecified),,-6.319% and -6.647% and 2.396%
O=C(NCCc1cc(N2CCOCC2)nc(NC2CC2)n1)C1CCCO1 (stereo unspecified),11.42%,
O=C(Nc1cc(CCC2CCN(CCO)CC2)ccn1)c1ccccn1,,45.19% and 58.77% and 35.89%
CN(C)c1ncccc1CNS(=O)(=O)c1ccc(F)cc1F,5.626%,
O=C(c1ccc(-n2cccn2)nc1)N1CCC(c2ccn[nH]2)C1 (stereo unspecified),-0.6869%,
CC(C)C(=O)N1CCN(Cc2csc(-c3ncccn3)n2)CC1,,77.28% and 53.85% and 54.68%
Cc1c(F)cc(C(=O)O)cc1S(=O)(=O)Nc1ccc2c(c1)OCCO2,,59.81% and 58.05% and 66.51%

Structure (SMILES),Percent Effect,Percent Effect (10 mM as filed; unlikely as a test dose)
CCc1nc(CNC2CCCc3c2cnn3CC)cs1 (stereo unspecified),,-15.59% and -14.06%
Cc1noc(C2CCCN(C(=O)c3ccc(N(C)C)nc3)C2)n1 (stereo unspecified),8.423%,
CN1CCOC(CNC(=O)CCCOc2cccc(F)c2)C1 (stereo unspecified),,7.848% and 7.883% and 5.332%
COc1ccc2cc(C3CN(C(=O)CN4CCCC4)CCO3)ccc2c1 (stereo unspecified),,56.27% and 53.19% and 50.16%
O=C(Cc1ccc2c(c1)CCO2)N1CCCC(n2cccn2)C1 (stereo unspecified),,-20.29% and -14.82% and -23.46%
Cc1nc(CN(C)Cc2cc3c(cc2OC(F)F)OCO3)cs1,,-8.742% and -16.17%
Cc1cn2c(n1)CCC(NC(=O)c1cc[nH]n1)C2 (stereo unspecified),2.695%,
Cc1ccc(CN2C[C@@H]3COC[C@H](C(=O)N4CCCCO4)[C@@H]3C2)o1.O=C(O)C(F)(F)F,,-11.42% and -12.39% and -13.97%
CN1CCCc2cc(CNC(=O)c3cc[n+]([O-])cc3)ccc21,8.46%,
CN1CCN(S(=O)(=O)c2ccc(Cl)c(Cl)c2)c2cnccc21,,-22.78% and -8.887%
CCc1nccn1CC1CCCN1S(=O)(=O)Cc1ccccc1 (stereo unspecified),3.419%,
Nc1nc2c(c3c1C(=O)NC3=O)CCCC2,,-19.96% and -21.28%
COCCOc1ccc(S(=O)(=O)Nc2cccc(O)c2F)cc1C,,65.91% and 54.13%
Cc1cc(OCCC(=O)NCc2ccc(F)cc2)nnc1C,1.961%,
CN1CCN(Cc2cn3c(n2)CN(C2CCOCC2)CC3)CC1.O=C(O)C(F)(F)F.O=C(O)C(F)(F)F.O=C(O)C(F)(F)F,10.57%,
c1cnc(-c2nc(CN3CCN(CC4CC4)CC3)cs2)nc1,,84.72% and 73.85% and 60.32%
Cc1cccc(NC2CCN(C(=O)Nc3ccc(F)c(F)c3)CC2)n1,,48.63% and 63.22% and 54.45%
CCN(CC)CCCNCc1cc2cc(C)cc(C)c2[nH]c1=O,11.75%,
c1cc(C2CCN(c3cnccn3)CC2)ccn1,11.86%,
CSc1ccc(CNC2CCCc3c2cnn3C)cc1.Cl (stereo unspecified),2.328%,
COc1ccnc(N2CCN(CC(=O)N3CCOC(C)C3)CC2)n1 (stereo unspecified),-0.9874%,
CC(Cn1ccnc1)NC(=O)C1(c2ccc(F)cc2)CCCC1 (stereo unspecified),23.02%,
Cc1nn(C)cc1-c1cc(C(=O)NCC(C)(C)c2cccc(F)c2)n[nH]1,-0.9712%,

Structure (SMILES),Percent Effect,Percent Effect (10 mM as filed; unlikely as a test dose)
O=C(c1ccc[nH]1)N1C[C@H]2CN(Cc3cccc(F)c3)C(=O)[C@H]2C1,12.11%,
Cc1cc(C(=O)N2CCCC(n3cncn3)C2)no1 (stereo unspecified),2.312%,
CC(=O)NCCC(=O)NCc1cc(Br)ccc1OC(F)F,-22.55%,
OCC1CCCN1c1cc(NCCc2ccsc2)ncn1 (stereo unspecified),,86.32% and 73.55%
NC(=O)C1CCN(c2ccc3cc(Br)ccc3n2)C1 (stereo unspecified),,-42.56% and -39.12%
c1ccc(OCCN2CCC(c3nnc(-c4cccnc4)o3)CC2)cc1,-3.337%,
Cc1nc2ccccc2nc1CN1CCOC(Cn2cccn2)C1 (stereo unspecified),6.321%,
CCCC(C)C(=O)NCc1cn2cc(Br)ccc2n1 (stereo unspecified),-3.946%,
CO[C@H]1C[C@@H](O)C12CCN(C(=O)CCCOc1ccccc1)CC2,,88.4% and 94.39%
Cc1cc(C)n(C2CN(CCC(=O)NC3CCCCC3)C2)n1,-0.4038%,
CCn1ncc2c1CCCC2NCc1ccc(OC)c(C)c1 (stereo unspecified),1.069%,
COc1c(CNCc2ccc3c(c2)OCCO3)c(C(C)C)nn1C,14.99%,
Cc1cccc2sc(NC(=O)CN3CCCC4(CC3)CNC(=O)O4)nc12 (stereo unspecified),,74.6% and 74.31%
COC(=O)CC1CCN(C(=O)Nc2ccc(-c3ccn[nH]3)cc2)C1 (stereo unspecified),,84.64% and 84.71% and 100.4%
Cc1nc(COc2ccc(N(C)S(C)(=O)=O)cc2)sc1C,,53.33% and 78.78% and 74.56%
O=C1CN(c2ccc(CNC(=O)NCc3ccoc3)cc2)CCN1,13.47%,
O=C(NCC1CCOC1)Nc1ccc(OCC(F)(F)F)nc1 (stereo unspecified),-8.857%,
OC1CCCOC12CCN(CCCOc1ccccc1F)CC2 (stereo unspecified),2.153%,
CCc1noc(CN(CC)Cc2cc3cc(C)ccc3[nH]c2=O)n1,-10%,
CCc1ccc(C(=O)O)cc1S(=O)(=O)Nc1ccc(F)c(C#N)c1,9.76%,
CCOc1ccc(CCCC(=O)N2CCC(C(=O)NC)C2)cc1C (stereo unspecified),-7.967%,
Cc1nc(-c2nc(C(=O)N3CCOCC3)c3ccccn23)cn1C(C)C,,54.88% and 55.7%
CCOc1ccc(C(=O)N2CCCC2c2cnn(C)c2)cn1 (stereo unspecified),2.866%,

Structure (SMILES),Percent Effect,Percent Effect (10 mM as filed; unlikely as a test dose)
CC(=O)N1CCCC1c1ccc(C(=O)N2CCOCC2)s1 (stereo unspecified),9.227%,
CC1=N[C@@]2(CC[C@@H]3CN(Cc4ccccc4)C[C@@H]32)C(=O)N1CC1CC1.O=C(O)C(F)(F)F,2.527%,
CN(C)C(=O)c1cnc(-c2ccc3c(c2)OCO3)s1,,-22.33% and -36.75%
c1csc(-c2nc(CN3CCOC(Cn4cccn4)C3)cs2)c1 (stereo unspecified),3.015%,
CN1CCN(c2ccc(NS(=O)(=O)c3ccc(Br)s3)cc2C(=O)O)CC1,4.745%,
CN(C)CCNC(=O)[C@H]1C[C@@H]2CN(C(=O)NCc3ccccc3)C[C@H]1O2.O=C(O)C(F)(F)F,-11.68%,
CC(=O)N1CCCN(C(=O)NCc2ccc(-c3ccn[nH]3)cc2)CC1,9.841%,
O=C(Cc1ccc(F)cc1)NCCNc1cc(N2CCCC2)cnn1,,2.363% and 4.651%
CC(C)[C@H](NS(C)(=O)=O)C(=O)NCc1cc(-c2ccccc2)n[nH]1,-6.181%,
Cc1nccc(-c2cccc(-c3ccn(CC4CCNC4)n3)c2)n1 (stereo unspecified),,-3.675% and -28.15% and -23.4%
Cc1cnn(CC2CCCN2C(=O)c2cc3ccccc3c(=O)[nH]2)c1 (stereo unspecified),2.755%,
Cc1nc2ccccc2nc1CN1CCc2c(nc(C3CC3)n2C)C1,,-9.933% and -2.839%
Cc1nc2c(c(NCCc3nccs3)n1)CCN(CC1CC1)CC2,-1.253%,
O=C(O)[C@@H]1CN(C(=O)CC2CCCC2)C[C@H]1c1ccc(F)cc1,4.737%,
CCOc1ccc(CC(=O)N2CCCC(n3nc(C)nc3C)C2)cc1 (stereo unspecified),-2.342%,
CC(=O)N[C@H]1CCO[C@@H](c2cccc(NC(=O)C(C)(C)C)c2)C1,,12.38% and 11.09% and 3.549%
c1cnn(CC2CN(c3ncnc4[nH]ccc34)CCO2)c1 (stereo unspecified),-8.614%,
OCC1CCCCN1c1ccc(-c2nc(-c3ccccc3F)no2)cn1 (stereo unspecified),,104% and 108.6% and 106.3%
CC[C@@H](C)[C@@H](N)C(=O)Nc1cccc(-c2cnc(N(C)CCO)nc2)c1,4.657%,
Cc1cccc(CN2CCCn3c(nnc3CN3CCCC3=O)C2)n1.O=C(O)C(F)(F)F,-1.313%,
CN1C(=O)[C@H]2CC[C@@H]1CN(Cc1cccc(OCc3ccccn3)c1)C2,,-14.17% and -8.272%
CC(O)CN1CCC(CNCc2ccc(C(N)=O)cc2)CC1 (stereo unspecified),0.9015%,
